What all share (assay): NCI-60 one-dose screen, 48 h (100 = growth as untreated, 0 = no growth, -100 = all killed)
Conditions in all cases: 10 µM unless noted

Test [1] concerns SK-MEL-2 melanoma.
Test [2] has as its system EKVX NSCLC.
Test [3] deals with SN12C renal.
For test [4], the system named is UO-31 renal.
Test [5] deals with TK-10 renal.
The test system of test [6] is ACHN renal.
The subject of test [7] is CAKI-1 renal.
For test [8], the system named is A498 renal.
Test [9] has as its system CCRF-CEM leukemia.
Test [10] has as its system MOLT-4 leukemia.
Test [11] has as its system SR leukemia.
Test [12] deals with RPMI-8226 leukemia.
The test system of test [13] is OVCAR-8 ovarian.
In test [14] the test system is OVCAR-5 ovarian.
For test [15], the system named is OVCAR-4 ovarian.
Test [16] has as its system SK-OV-3 ovarian.
Test [17] concerns IGROV1 ovarian.
Test [18] deals with OVCAR-3 ovarian.
Test [19] relates to HS 578T breast.
Test [20] concerns NCI/ADR-RES ovarian.

This is part of a sample that, as a whole, favours compounds with a hit. Of some 83,000 tested, about 20% had one in any assay.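 Values shown are percent growth following 48 h exposure of cells in 96-well plates to a single concentration of compound; below 10 was considered active.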 Unmarked numbers belong to inactive results. Activity calls are given as the source filed them.

For `CN1C(=O)N(C)C2C1NN=c1s/c(=C\c3ccsc3)c(=O)n12` (stereo not given), the growth in [1] is 56.4%; in test [2] it was 65.8%; in [3], 58.8%; in test [4] it was 56%; in [5], 76.8%; in test [6] it was 47%. Moreover, the growth is 35.7% in test [7]; 7.47% (active) in test [8]; 28.8% in test [9]; 49.7% in [10]; 20.6% in test [11]; 58% in [12]. The growth is 59.5% in test [13]; 72.6% in test [14]; 89.5% in test [15]; 59.7% in [16]; 46.9% in test [17]; 14.9% in [18]. Besides, the results for the growth in test [19] and in test [20] were 53.9% and 39.8%, respectively.
Turning to `O=C(/C=C/c1ccccc1)c1c[nH]c2ccccc2c1=O`, the growth in test [1] was 95.5%; in test [2], 36.3%; in test [3], 8.29% (active); in test [4], 4.93% (active); in test [5], 22.5%; in test [6], 11.6%. Further, the growth is 4.66% (active) in test [7]; -6.19% (active) in test [8]; -12.2% (active) in test [9]; 9.81% (active) in test [10]; 10.8% in [11]; -15.9% (active) in test [12]. Also, the growth in test [13] is -13.3% (active); in [14], 3.5% (active); in test [15] it was 42.1%; in test [16], 11.6%; in test [17] it was -11.5% (active); in [18] it was -60.9% (active). Also, the growth in [19] is -18.8% (active); in test [20], 0.29% (active).
Turning to `OCCN(CCO)c1ccc2ccccc2c1`, the growth in test [1] was 87.3%; in test [2] it was 102%; in [3], 94.2%; in [4], 65%; in test [5], 97.6%; in [6] it was 106%. Besides, the growth in test [7] is 97.3%; in test [8], 110%; in test [9] it was 109%; in test [10], 98.8%; in test [11] it was 104%; in test [12], 110%. The growth in test [13] is 104%; in test [14], 98.8%; in [15] it was 104%; in test [16], 98.3%; in test [17] it was 93.7%; in [18], 103%. Moreover, the growth in test [19] is 105%; in test [20] it was 98.7%.
For the molecule `COc1cc(-c2nc(-c3ccc(-c4nc5ccc(F)cc5[nH]4)cc3)no2)cc(OC)c1OC`, the growth was 55.6% in [1]; 46.9% in test [2]; 66.1% in test [3]; 19.8% in test [4]; 93% in test [5]; 36.7% in test [6]. The growth in [7] is 47.3%; in test [8] it was 71.2%; in test [9] it was 8.61% (active); in [10] it was 21.1%; in test [11], 32.5%; in test [12], -15.3% (active). Besides, the growth is 5.86% (active) in test [13]; 72.9% in test [14]; 30.9% in test [15]; 85.5% in [16]; 47.3% in test [17]; 36.6% in [18]. Moreover, the growth is 30.5% in test [19] and 13.3% in test [20].
On to `CCCCCCCCOC(=O)C(C)OC(=O)OCCOCCOC(=O)OC(C)C(=O)OCCCCCCCC` (stereo not given), for which the growth is 110% in test [1]; 94% in [2]; 99.3% in [3]; 87.5% in test [4]; 115% in [5]; 98.8% in test [6]. Also, the growth was 95.8% in [7]; 119% in test [8]; 102% in test [9]; 108% in test [10]; 104% in test [11]; 98.7% in test [12]. The growth in [13] was 105%; in test [14] it was 81.8%; in test [15] it was 117%; in test [16], 103%; in test [17] it was 104%; in test [18], 98.6%. For the same molecule, the growth in [19] is 102%; in [20], 101%.
On to `COc1cc(C2CC(c3ccc(C)cc3)=NN2C=O)ccc1Oc1ccnc2cc(Cl)ccc12` (stereo not given), for which the growth is 6.3% (active) in [1]; 79.2% in test [2]; 75.7% in [3]; 95.3% in test [4]; 54.5% in test [5]; 48.3% in test [6]. The growth was 69.7% in [7]; 53.3% in test [8]; 82.8% in test [9]; 80.3% in test [10]; 96.6% in test [11]; 87.8% in test [12]. The growth in test [13] is 60.3%; in [14] it was 98%; in test [15], 95.8%; in [16] it was -15.4% (active); in test [17], 77.2%; in test [18] it was 39.5%. For the same molecule, the growth in [19] is 7.47% (active); in test [20], 65.8%.
Regarding `COc1cc(Nc2ncccc2/C=C/C(=O)c2cc(OC)c(OC)c(OC)c2)cc(OC)c1OC`, the growth in test [1] is 78.3%; in test [2], 90.5%; in test [3] it was 79.3%; in test [4] it was 65.6%; in [5], 121%; in [6], 76.1%. The growth in test [7] is 72%; in test [8], 84.9%; in test [9], 40.8%; in test [10], 70.9%; in [11] it was 9.53% (active); in [12], 52.1%. In addition, the growth in [13] is 71.4%; in test [14], 102%; in test [15] it was 83.1%; in [16] it was 97.4%; in test [17] it was 87.1%; in [18] it was 91.9%. The growth in test [19] was 99.5%; in test [20], 79.4%.

The record behind these values is PubChem BioAssay (NCI).
